Read-out in assay [1]: C-C motif chemokine 2 (Homo sapiens) (UniProt P13500)
Put plainly: BSK_KF3CT_MCP1: BioMAP Diversity Plus: KF3CT Assay for Monocyte Chemoattractant Protein 1 (MCP1/CCL2) Biomarker Activity (AID 2283073). The conditions noted are these: primary human keratinocytes with fibroblasts; actives raise or lower the signal. A digest of the protocol:
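Human keratinocyte–foreskin fibroblast co-culture; MCP-1 measured by ELISA 24 h after dosing. Bidirectional fit vs DMSO; cytotoxicity tracked by SRB total protein in parallel cultures.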

Read-out in assay [2]: Matrix Metallopeptidase 9 (MMP9), MMP9 (gene 4318)
Put plainly: BSK_KF3CT_MMP9: BioMAP Diversity Plus: KF3CT Assay for Matrix Metallopeptidase 9 (MMP9) Biomarker Activity (AID 2283074).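 On AC50: MMP9 protein level quantified by ELISA in the co-culture.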 The conditions noted are these: primary human keratinocytes with fibroblasts; actives raise or lower the signal. A digest of the protocol:
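Human keratinocyte/foreskin fibroblast co-culture; compound added; 24 h; MMP-9 by ELISA; bidirectional fit vs DMSO baseline.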

Read-out in assay [3]: urokinase plasminogen activator (uPA), PLAU (gene 5328)
Put plainly: BSK_KF3CT_uPA: BioMAP Diversity Plus: KF3CT Assay for urokinase plasminogen activator (uPA) Biomarker Activity (AID 2283075). The conditions noted are these: primary human keratinocytes with fibroblasts; actives raise or lower the signal. The gist of the method: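 ELISA readout of uPA, analyzed for signal gain or loss relative to DMSO, from a human primary keratinocyte–foreskin fibroblast co-culture measured 24 h after chemical treatment.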

Read-out in assay [4]: CD40, CD40 (gene 958)
Put plainly: BSK_LPS_CD40: BioMAP Diversity Plus: LPS Assay for CD40 Biomarker Activity (AID 2283076). The conditions noted are these: primary human HUVEC with PBMC; actives raise or lower the signal. A digest of the protocol:
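HUVEC plus PBMC co-culture stimulated with LPS; CD40 quantified by ELISA 24 h after compound dosing. Fitting was bidirectional relative to DMSO. SRB staining of parallel cultures flagged overt cytotoxicity.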

Read-out in assay [5]: E-selectin (Homo sapiens) (UniProt P16581)
Kind of assay: BSK_LPS_Eselectin: BioMAP Diversity Plus: LPS Assay for Eselectin Biomarker Activity (AID 2283077). The conditions noted are these: primary human HUVEC with PBMC; actives raise or lower the signal. A digest of the protocol:
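Human umbilical vein endothelial cells co-cultured with PBMC under LPS stimulation; cell-surface E-selectin measured by ELISA 24 h after dosing. Change in either direction versus DMSO, with SRB total-protein staining in parallel cultures for cytotoxicity.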

Read-out in assay [6]: Interleukin-8 (IL8), CXCL8 (gene 3576)
Kind of assay: BSK_LPS_IL8: BioMAP Diversity Plus: LPS Assay for Interleukin-8 (IL8) Biomarker Activity (AID 2283078). The conditions noted are these: primary human HUVEC with PBMC; actives raise or lower the signal. A digest of the protocol:
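Human umbilical vein endothelial cells co-cultured with PBMC, LPS-stimulated, exposed to compound for 24 h. IL-8 quantified by ELISA; fitted in both directions against DMSO, with SRB total-protein staining of parallel cultures for cytotoxicity.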

Assay [7] can be described thus: BSK_LPS_SRB: Viability Assessment in the BioMAP Diversity Plus: LPS Assay (AID 2283079).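 Further: total protein by sulforhodamine B absorbance as a cytotoxicity measure; measured one day after compound addition; fitted in both directions against DMSO so loss or gain of signal counts.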 The conditions noted are these: primary human HUVEC with PBMC. A digest of the protocol:
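Co-culture of human umbilical vein endothelial cells and PBMC, read 24 h after dosing. Total protein by 0.1% SRB staining after 10% TCA fixation, absorbance at 560 nm; bidirectional fit against DMSO.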

Read-out in assay [8]: Interleukin-1 alpha (IL1a), IL1A (gene 3552)
Kind of assay: BSK_LPS_IL1a: BioMAP Diversity Plus: LPS Assay for Interleukin-1 alpha (IL1a) Biomarker Activity (AID 2283080). The conditions noted are these: primary human HUVEC with PBMC; actives raise or lower the signal. The gist of the method: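 Human umbilical vein endothelial cells co-cultured with PBMC and stimulated with LPS; IL-1a measured by ELISA 24 h after dosing. Bidirectional fitting against DMSO; cytotoxicity checked by SRB staining in parallel cultures.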

Read-out in assay [9]: Monocyte Chemoattractant Protein-1 (MCP1), CCL2 (gene 6347)
Kind of assay: BSK_LPS_MCP1: BioMAP Diversity Plus: LPS Assay for Monocyte Chemoattractant Protein-1 (MCP1) Biomarker Activity (AID 2283081).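 On AC50: secreted MCP-1 protein quantified by ELISA in culture supernatant.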 The conditions noted are these: primary human HUVEC with PBMC; actives raise or lower the signal. A digest of the protocol:
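Human umbilical vein endothelial cells co-cultured with PBMC, LPS-stimulated; secreted MCP-1 measured by ELISA 24 h after compound addition. Bidirectional curve fitting against DMSO baseline; SRB total-protein staining in parallel cultures for cytotoxicity.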

A short description of assay [10]: BSK_LPS_PGE2: BioMAP Diversity Plus: LPS Assay for Prostaglandin E2 (PGE2) Biomarker Activity (AID 2283082). The conditions noted are these: primary human HUVEC with PBMC; actives raise or lower the signal. A digest of the protocol: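 Endpoint derived from bidirectional curve fitting versus DMSO of ELISA-measured PGE2 in LPS-stimulated human primary vascular co-culture (HUVEC with PBMC) harvested at 24 h.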

Read-out in assay [11]: Macrophage colony-stimulating factor (MCSF), CSF1 (gene 1435)
Put plainly: BSK_LPS_MCSF: BioMAP Diversity Plus: LPS Assay for Macrophage colony-stimulating factor (MCSF) Biomarker Activity (AID 2283083). The conditions noted are these: primary human HUVEC with PBMC; actives raise or lower the signal. A digest of the protocol: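 HUVEC–PBMC co-culture, M-CSF measured by ELISA 24 h after chemical dosing. Fitted in both directions relative to DMSO as negative control; overt cytotoxicity assessed by SRB total-protein staining in parallel cultures.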

Read-out in assay [12]: Tissue Factor, F3 (gene 2152)
Put plainly: BSK_LPS_TissueFactor: BioMAP Diversity Plus: LPS Assay for Tissue Factor Biomarker Activity (AID 2283084). The conditions noted are these: primary human HUVEC with PBMC; actives raise or lower the signal. A digest of the protocol:
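Human umbilical vein endothelial cells co-cultured with PBMC were dosed with compound. Cell-surface CD142 was measured by ELISA 24 h later. Activity was fitted bidirectionally against DMSO, with SRB total-protein staining in parallel cultures for cytotoxicity.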

Read-out in assay [13]: Tumor necrosis factor (Homo sapiens) (UniProt P01375)
Put plainly: BSK_LPS_TNFa: BioMAP Diversity Plus: LPS Assay for Tumour Necrosis Factor alpha (TNFa) Biomarker Activity (AID 2283085). The conditions noted are these: primary human HUVEC with PBMC; actives raise or lower the signal. The gist of the method:
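Primary human vascular co-culture of HUVEC and PBMC; TNFa ELISA 24 h after treatment, analysed as increase or decrease relative to DMSO control.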

Read-out in the next assay: CD38, CD38 (gene 952)
Put plainly: BSK_SAg_CD38: BioMAP Diversity Plus: SAg Assay for CD38 Biomarker Activity (AID 2283087). The conditions noted are these: primary human HUVEC with PBMC; actives raise or lower the signal. The gist of the method:
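Fluorescence ELISA of cell-surface CD38 served as the read-out, with either increase or decrease fitted against DMSO controls. Cells were a human umbilical vein endothelium plus PBMC co-culture under SEB/TSST-1 stimulation, measured 24 h after dosing.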

Read-out in assay [14]: CD40, CD40 (gene 958)
Put plainly: BSK_SAg_CD40: BioMAP Diversity Plus: SAg Assay for CD40 Biomarker Activity (AID 2283088). The conditions noted are these: primary human HUVEC with PBMC; actives raise or lower the signal. The gist of the method: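 HUVEC plus PBMC co-culture, superantigen-activated, with CD40 read by ELISA 24 h after dosing. Curves fitted in both directions against DMSO. Overt cytotoxicity checked by parallel SRB total-protein staining.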

Read-out in a further assay: CD69, CD69 (gene 969)
Put plainly: BSK_SAg_CD69: BioMAP Diversity Plus: SAg Assay for CD69 Biomarker Activity (AID 2283089).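 On AC50: cell surface CD69 protein quantified by ELISA with fluorescence detection.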 The conditions noted are these: primary human HUVEC with PBMC; actives raise or lower the signal. The gist of the method:
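Endothelial/PBMC co-culture; chemical added; 24 h incubation; CD69 ELISA with fluorescence detection; bidirectional fit vs DMSO.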

Read-out in assay [15]: Monocyte Chemoattractant Protein-1 (MCP1), CCL2 (gene 6347)
Put plainly: BSK_SAg_MCP1: BioMAP Diversity Plus: SAg Assay for Monocyte Chemoattractant Protein-1 (MCP1) Biomarker Activity (AID 2283090). The conditions noted are these: primary human HUVEC with PBMC; actives raise or lower the signal. A digest of the protocol:
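MCP-1 levels in the endothelial–PBMC SAg co-culture were quantified by ELISA at 24 h post-dosing; both increases and decreases versus DMSO scored. Cytotoxicity monitored by SRB total protein in parallel cultures.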

Read-out in assay [16]: Monokine induced gamma interferon (MIG), CXCL9 (gene 4283)
Put plainly: BSK_SAg_MIG: BioMAP Diversity Plus: SAg Assay for Monokine induced gamma interferon (MIG) Biomarker Activity (AID 2283092). The conditions noted are these: primary human HUVEC with PBMC; actives raise or lower the signal. A digest of the protocol: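 Measures CXCL9 protein by ELISA in a human vascular primary-cell co-culture (umbilical vein endothelium with PBMC) 24 h after chemical addition. Activity is scored up or down from the DMSO control.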

Read-out in assay [17]: Vascular cell adhesion molecule 1 (VCAM1), VCAM1 (gene 7412)
Put plainly: BSK_LPS_VCAM1: BioMAP Diversity Plus: LPS Assay for Vascular cell adhesion molecule 1 (VCAM1) Biomarker Activity (AID 2283086). The conditions noted are these: primary human HUVEC with PBMC; actives raise or lower the signal. A digest of the protocol:
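Primary human vascular co-culture (umbilical vein endothelium plus PBMC) stimulated with LPS received chemical; 24 h later VCAM-1 was read by ELISA. Overt cytotoxicity was assessed by sulforhodamine B staining of parallel cultures at the same time point.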

Activity calls are given as the source filed them. How the source made its calls: active means hit-call score of the fitted dose curve at least 0.9, where 1 is the maximum; inactive means score below 0.9.

The results in this text go back to PubChem BioAssay (EPA / NIEHS).

In general, AC50 refers to the midpoint of the concentration-response curve, whichever way the signal moves.

Sequence of Tumor necrosis factor (Homo sapiens) (P01375 whole entry, looked up): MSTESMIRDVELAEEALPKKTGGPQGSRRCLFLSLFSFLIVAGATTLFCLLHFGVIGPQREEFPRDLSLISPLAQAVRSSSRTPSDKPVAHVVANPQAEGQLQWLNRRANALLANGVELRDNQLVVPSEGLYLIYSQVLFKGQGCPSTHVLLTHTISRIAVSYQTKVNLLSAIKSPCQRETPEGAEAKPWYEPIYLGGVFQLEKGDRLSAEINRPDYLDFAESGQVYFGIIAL
Sequence of E-selectin (Homo sapiens) (P16581 whole entry, looked up): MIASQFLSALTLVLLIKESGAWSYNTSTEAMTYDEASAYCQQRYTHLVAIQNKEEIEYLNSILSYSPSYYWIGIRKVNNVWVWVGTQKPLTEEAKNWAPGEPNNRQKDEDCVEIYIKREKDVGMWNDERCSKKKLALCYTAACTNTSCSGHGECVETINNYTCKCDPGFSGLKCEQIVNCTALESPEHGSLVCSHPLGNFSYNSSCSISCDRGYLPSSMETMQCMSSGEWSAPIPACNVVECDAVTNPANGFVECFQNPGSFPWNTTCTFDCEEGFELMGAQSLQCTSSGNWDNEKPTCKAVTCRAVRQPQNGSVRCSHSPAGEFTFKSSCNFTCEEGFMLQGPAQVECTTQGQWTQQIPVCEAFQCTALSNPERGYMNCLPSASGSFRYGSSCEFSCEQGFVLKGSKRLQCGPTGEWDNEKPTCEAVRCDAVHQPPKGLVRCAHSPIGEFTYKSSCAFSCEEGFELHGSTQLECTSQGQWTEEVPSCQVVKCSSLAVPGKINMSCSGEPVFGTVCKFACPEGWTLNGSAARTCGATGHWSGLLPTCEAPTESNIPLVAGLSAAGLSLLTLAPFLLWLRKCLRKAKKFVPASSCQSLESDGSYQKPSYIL

For `CC(C)(C)CC(C)(C)c1ccc(O)cc1`, the AC50 was 6.72 µM (active) in assay [1]; 9.64 µM (active) in [2]; 9.6 µM (active) in [3]; 7.8 µM (active) with CD40, CD40 (gene 958) [4]; 11.7 µM (active) in [5]; 13.9 µM (active) in [6]. For the same compound, the AC50 in assay [7] was 12.9 µM (active); in [8] it was 8.47 µM (active); in assay [9], 10.5 µM (active); in assay [11], 9.26 µM (active); in assay [12], 9.02 µM (active); in assay [13], 10 µM (active). Moreover, the AC50 is 7.91 µM (active) with CD38, CD38 (gene 952); 7.96 µM (active) in the assay with CD40, CD40 (gene 958) [14]; 11.5 µM (active) with CD69, CD69 (gene 969); 9.24 µM (active) in [15]; 10.7 µM (active) in assay [16]. Besides, in assay [10], the outcome was inactive.

As to `Nc1cccc2ccccc12`, the results for the AC50 in [2] and in [12] were 20 µM (active) and 9.83 µM (active), respectively. The outcome was “inactive” in [3]; “inactive” with CD40, CD40 (gene 958) [4]; “inactive” in assay [5]; “inactive” in [6]; “inactive” in assay [7]; “inactive” in [8]. For the same compound, the outcome in [9] was “inactive”; in assay [10] it was “inactive”; in [11], “inactive”; in assay [13], “inactive”; in assay [17], “inactive”; with CD38, CD38 (gene 952), “inactive”. In addition, the outcome with CD40, CD40 (gene 958) [14] was “inactive”; with CD69, CD69 (gene 969), “inactive”; in assay [15], “inactive”; in assay [16] it was “inactive”.

For the compound `O=C(O)CCC(F)(C(F)(F)F)C(F)(F)F`, the outcome was “inactive” in assay [1]; “inactive” in [2]; “inactive” in assay [3]; “inactive” in the assay with CD40, CD40 (gene 958) [4]; “inactive” in assay [5]; “inactive” in assay [6]. Besides, the outcome in assay [7], in [8], in assay [9], in assay [10], in assay [11] and in assay [12] was inactive. Besides, the outcome in [13] is “inactive”; in assay [17], “inactive”; with CD38, CD38 (gene 952), “inactive”; with CD40, CD40 (gene 958) [14] it was “inactive”; with CD69, CD69 (gene 969) it was “inactive”; in assay [15], “inactive”. Further, the result in [16] was inactive.
